Source: PMC10668032, “Altered binding affinity of SIX1-Q177R correlates with enhanced WNT5A and WNT pathway effector expression in Wilms tumor”
In all, about 33,000 sequences were measured (“e-score”: median about -0.053, highest 2% from about 0.38 on). This excerpt belongs to a sample that is enriched for the highest values.

target: T1, SIX1 homeodomain (reference allele) (human, UniProt Q15475 108-198); assay: universal protein binding microarray; Universal all-10-mer PBM (8x60K, AMADID 030236), 300 nM GST-tagged protein, Alexa Fluor 488 anti-GST; buffer, salt, pH and temperature not stated (as in Berger); high values mean tight binding; details: protein: ivt; tags: N-terminal GST; dsDNA, one strand shown
T1 sequence: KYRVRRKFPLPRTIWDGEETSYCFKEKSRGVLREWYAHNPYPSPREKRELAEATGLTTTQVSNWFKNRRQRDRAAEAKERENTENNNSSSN
How it was run: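 After in vitro transcription/translation, GST-tagged homeodomains were quantified against a recombinant GST standard curve by anti-GST western blot. They were then placed in duplicate at 300 nM final concentration on universal 'all 10-mer' protein binding microarrays of 8×60K format.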

Which binding signal does the source give for GATGATCA here?
Its binding signal is 0.315 ± 0.00602 E-score.

With ACTAATCT as the sequence, how does the binding signal read?
Its binding signal is 0.192 ± 0.0141 E-score.

Which binding signal does the source give for GACACCAA here?
The binding signal was 0.364 ± 0.0101 E-score.

ACGATCCA was tested. Which binding signal did it give?
Its binding signal is 0.284 ± 0.0277 E-score.

CGATATGC was tested. Which binding signal did it give?
Its binding signal is 0.428 ± 0.00624 E-score.

With AGATCAGA as the sequence, how does the binding signal read?
The binding signal was 0.215 ± 0.0541 E-score.

How did the binding signal turn out when ACGACACG was run?
The binding signal was 0.156 ± 0.0251 E-score.

How did the binding signal turn out when AAATGATC was run?
The binding signal was 0.321 ± 0.107 E-score.

How did the binding signal turn out when CACATATA was run?
Its binding signal is 0.165 ± 0.0792 E-score.

Which binding signal does the source give for CGTATCCA here?
Its binding signal is 0.403 ± 0.0252 E-score.

TAGATCTA was tested. Which binding signal did it give?
The binding signal was 0.175 ± 0.0374 E-score.

Which binding signal does the source give for GTTGGATA here?
Its binding signal is 0.295 ± 0.00342 E-score.

With CACGGATA as the sequence, how does the binding signal read?
Its binding signal is 0.397 ± 0.0101 E-score.

With ATATCTGA as the sequence, how does the binding signal read?
The binding signal was 0.356 ± 0.0383 E-score.

AACGTATC was tested. Which binding signal did it give?
The binding signal was 0.385 ± 0.067 E-score.

With CCGGATCA as the sequence, how does the binding signal read?
Its binding signal is 0.454 ± 0.013 E-score.

For ATCAACAG, which binding signal is on record?
Its binding signal is 0.209 ± 0.0732 E-score.

With ATGAGATA as the sequence, how does the binding signal read?
Its binding signal is 0.262 ± 0.0851 E-score.

Which binding signal does the source give for AGGATACG here?
Its binding signal is 0.386 ± 0.0183 E-score.

With CGATGAGA as the sequence, how does the binding signal read?
The binding signal was 0.191 ± 0.0564 E-score.

For ATCTATCG, which binding signal is on record?
The binding signal was 0.23 ± 0.0219 E-score.

How did the binding signal turn out when CAGTGATC was run?
The binding signal was 0.382 ± 0.0157 E-score.

Which binding signal does the source give for AGATAGTG here?
Its binding signal is 0.152 ± 0.0589 E-score.

With GATCCGAA as the sequence, how does the binding signal read?
Its binding signal is 0.357 ± 0.0457 E-score.

For GTAGACAC, which binding signal is on record?
Its binding signal is 0.182 ± 0.0638 E-score.

ATCTGAAC was tested. Which binding signal did it give?
The binding signal was 0.179 ± 0.00772 E-score.

With GACGTATC as the sequence, how does the binding signal read?
The binding signal was 0.42 ± 0.0354 E-score.

How did the binding signal turn out when GGATGATA was run?
Its binding signal is 0.443 ± 0.0105 E-score.

With CATGATCA as the sequence, how does the binding signal read?
Its binding signal is 0.177 ± 0.0294 E-score.

For GACGACAC, which binding signal is on record?
Its binding signal is 0.164 ± 0.00255 E-score.

How did the binding signal turn out when ATACACCG was run?
The binding signal was 0.398 ± 0.0351 E-score.

With ACACCTTG as the sequence, how does the binding signal read?
Its binding signal is 0.186 ± 0.0328 E-score.

With AGTGTCAC as the sequence, how does the binding signal read?
The binding signal was 0.253 ± 0.0143 E-score.

For ATCGATCA, which binding signal is on record?
Its binding signal is 0.17 ± 0.0323 E-score.

With ACCCGGGT as the sequence, how does the binding signal read?
The binding signal was 0.377 ± 0.0364 E-score.

For GTATATAC, which binding signal is on record?
Its binding signal is 0.316 ± 0.0323 E-score.

Which binding signal does the source give for ATGTCTCA here?
The binding signal was 0.2 ± 0.0211 E-score.

Which binding signal does the source give for GGTCGATA here?
Its binding signal is 0.271 ± 0.00805 E-score.

With ATCAGGCG as the sequence, how does the binding signal read?
The binding signal was 0.25 ± 0.0206 E-score.

Which binding signal does the source give for CCGTGATC here?
The binding signal was 0.364 ± 0.0193 E-score.

Which binding signal does the source give for GATCGTAC here?
The binding signal was 0.274 ± 0.0438 E-score.

For CCCGATCC, which binding signal is on record?
The binding signal was 0.366 ± 0.0566 E-score.

Which binding signal does the source give for CGGATCGC here?
The binding signal was 0.395 ± 0.05 E-score.

How did the binding signal turn out when CTGGAATC was run?
The binding signal was 0.158 ± 0.0574 E-score.

With ACTGATAC as the sequence, how does the binding signal read?
Its binding signal is 0.465 ± 0.00916 E-score.

Which binding signal does the source give for CGCATCTC here?
Its binding signal is 0.154 ± 0.00741 E-score.

How did the binding signal turn out when GGGACACC was run?
The binding signal was 0.341 ± 0.0406 E-score.

For GATATCGA, which binding signal is on record?
The binding signal was 0.42 ± 0.0378 E-score.

How did the binding signal turn out when AATCCCTA was run?
The binding signal was 0.185 ± 0.0203 E-score.

With AGTATATC as the sequence, how does the binding signal read?
The binding signal was 0.383 ± 0.0642 E-score.

With CATGATAG as the sequence, how does the binding signal read?
The binding signal was 0.274 ± 0.0672 E-score.

How did the binding signal turn out when ATATGCAG was run?
Its binding signal is 0.222 ± 0.0653 E-score.

For TATGATAA, which binding signal is on record?
The binding signal was 0.17 ± 0.026 E-score.

Which binding signal does the source give for ATCATTTA here?
Its binding signal is 0.193 ± 0.0974 E-score.

With ATACGCAC as the sequence, how does the binding signal read?
Its binding signal is 0.254 ± 0.00836 E-score.

How did the binding signal turn out when TCGTATAA was run?
The binding signal was 0.194 ± 0.0979 E-score.

For CTCATACC, which binding signal is on record?
The binding signal was 0.171 ± 0.00583 E-score.

Which binding signal does the source give for ACTGATCG here?
The binding signal was 0.156 ± 0.0405 E-score.

For GTACACGA, which binding signal is on record?
Its binding signal is 0.165 ± 0.0933 E-score.

GATTGATA was tested. Which binding signal did it give?
Its binding signal is 0.381 ± 0.046 E-score.

How did the binding signal turn out when ATCTATTC was run?
The binding signal was 0.24 ± 0.00333 E-score.

Which binding signal does the source give for CGTGATCC here?
The binding signal was 0.41 ± 0.0121 E-score.

For AGGATCGC, which binding signal is on record?
The binding signal was 0.27 ± 0.0489 E-score.

With ACGGGTAT as the sequence, how does the binding signal read?
The binding signal was 0.435 ± 0.0111 E-score.

How did the binding signal turn out when CCGGATGA was run?
Its binding signal is 0.275 ± 0.0448 E-score.

Which binding signal does the source give for ATATGAGC here?
Its binding signal is 0.208 ± 0.0956 E-score.

Which binding signal does the source give for CGGCGATC here?
Its binding signal is 0.302 ± 0.0621 E-score.

For ATCTGTGC, which binding signal is on record?
Its binding signal is 0.153 ± 0.0364 E-score.

GCATACGA was tested. Which binding signal did it give?
Its binding signal is 0.157 ± 0.0596 E-score.

With AGCATATA as the sequence, how does the binding signal read?
The binding signal was 0.239 ± 0.0331 E-score.

With ACCTTATA as the sequence, how does the binding signal read?
The binding signal was 0.17 ± 0.0678 E-score.

For ATTGTATA, which binding signal is on record?
The binding signal was 0.308 ± 0.00631 E-score.

For CGGGTGGA, which binding signal is on record?
The binding signal was 0.236 ± 0.0891 E-score.

With ACACCTTA as the sequence, how does the binding signal read?
The binding signal was 0.238 ± 0.0937 E-score.

For GCGATCGC, which binding signal is on record?
The binding signal was 0.378 ± 0.0183 E-score.

With GGGTATTA as the sequence, how does the binding signal read?
The binding signal was 0.393 ± 0.0546 E-score.

How did the binding signal turn out when TAGGATGA was run?
The binding signal was 0.199 ± 0.0352 E-score.

How did the binding signal turn out when CTGGGATA was run?
Its binding signal is 0.266 ± 0.0214 E-score.

Which binding signal does the source give for GTATATCA here?
The binding signal was 0.429 ± 0.0166 E-score.

For ATCTACTC, which binding signal is on record?
Its binding signal is 0.297 ± 0.0368 E-score.

With TGGCATAA as the sequence, how does the binding signal read?
Its binding signal is 0.177 ± 0.0236 E-score.

Which binding signal does the source give for GAAGATCC here?
Its binding signal is 0.297 ± 0.0273 E-score.

Which binding signal does the source give for ATACGCGG here?
Its binding signal is 0.182 ± 0.0649 E-score.

How did the binding signal turn out when GGTAATAC was run?
The binding signal was 0.297 ± 0.025 E-score.

For GCGTGATA, which binding signal is on record?
The binding signal was 0.437 ± 0.0364 E-score.

Which binding signal does the source give for CCGGTATA here?
Its binding signal is 0.343 ± 0.0129 E-score.
